In PubChem BioAssay AID687014 (The Scripps Research Institute Molecular Screening Center, 2013) one finds activation data, which are given here for 96 molecules.

The campaign covered roughly 370,000 compounds. About 6,800 (1.8%) were called active. This is one part of a sample in which actives are shown more often than they occur. Unmarked numbers belong to inactive results.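 How the source made its calls: active means activation above a cutoff set at the mean of all screened compounds plus 3 SD (cut at about 10% in these data); inactive means the rest.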

The subject of this assay is Nuclear hormone receptor DAF-12 (Heterodera glycines), GAL4 fusion. The assay can be described thus: hgDAF-12 GAL4 fusion reporter activation – cell-based, luminescence, HEK293, UAS-luciferase, primary screen (AID 687014).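 Further: 0% = DMSO wells and 100% = sodium butyrate wells.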 The following applies: HEK293 GAL4-hgDAF12 UAS-luciferase reporter, agonist luminescence; at 6.8 µM; stronger effect = higher value; normalized to butyrate control. On the technique in general: Reporter assays use an easily measured gene product as a stand-in for the process of interest.
Turning to `c1ccc(-c2ccc3c(c2)NC(C2Nc4cc(-c5ccccc5)ccc4O2)O3)cc1` (stereo unspecified), the activation is -0.29%. For the molecule `CN(C(=O)CSc1nc(C2CC2)nc2ccccc12)c1nc(-c2ccccc2)cs1`, the activation was 0.14%. With `COc1ccccc1C(=O)NC1CCCCN(C(C)C)C1=O` (stereo unspecified), the activation is 2.92%. Then `O=C(CSC(=S)N1CCOCC1)c1ccccc1`, with 10.7% (active). Under `COc1ccc(-c2c(NC(=O)c3ccco3)oc3ccc(Cl)cc3c2=O)cc1` stands 0.05%. Under `CN(CC(=O)Nc1ccc(Cl)cc1)C(=O)c1ccc(COc2ccccc2)cc1` stands 0.13%. For the molecule `CN(C)C(=O)N1CCN(C(=O)[C@@H](Cc2ccccc2)NC(=O)[C@H]2O[C@@H](n3ccc(N)nc3=O)[C@H](O)[C@@H]2O)CC1`, the activation was 1.19%. Under `CCn1c(SCC(C)=O)nc2sc3c(c2c1=O)CCCC3` stands -0.6%. Under `Cc1ccc(O)c(CCc2ccccc2)n1` stands 1.33%; under `Cc1ccccc1NC(=O)C1CCN(c2ncccn2)CC1`, 2.53%. Then `c1ccc(-c2cc(-c3ccccc3)[nH]n2)cc1`, with 12.2% (active); and `CCOC(=O)C1CCN(C(=O)COC(=O)C2CCN(S(=O)(=O)c3ccc4c(c3)OCCO4)CC2)CC1`, with 1.65%.

`CCCc1cc(C(=O)Nc2ccc(Cl)cn2)cs1`: the activation was 12.9% (active).

Take `CCOC(=O)c1nnn(CC(=O)Nc2cccc(F)c2)c1C(=O)OCC`: the activation is -0.57%.

Regarding `COc1ccc(OC)c(CNC(=O)c2cc(=O)[nH]c3ccc(S(=O)(=O)N4CCCC4)cc23)c1`, the activation is 5.76%. Then `O=C(Nc1ccccn1)C1CCN(S(=O)(=O)c2ccc3c(c2)OCCO3)CC1`, with 5.62%; and `C[C@H]1CCC/C=C/C(=O)c2c(O)cc(O)cc2CC(=O)O1`, with -13.8%; and `O=C1C(=O)N(Cc2ccc(-c3ccsc3)cc2)c2ccc(OC(F)(F)F)cc21`, with -4.58%. Then `Cc1ccc(N2C(=O)c3ccccc3C2(O)c2ncc[nH]2)cc1` (stereo unspecified), with 0.14%; and `S=C(c1ccc(-c2ccccc2)o1)N1CCCCC1`, with 19.9% (active). Under `CC(C)c1cc(NCc2ccccn2)n2c(nc3ccccc32)c1C#N` stands 3.15%; under `Cc1ccc(C)c(-n2nnnc2SCC(=O)c2c(N)n(C)c(=O)n(C)c2=O)c1`, -2.28%; under `COC(=O)c1ccccc1-n1cc(COC(=O)NCCc2ccccc2)nn1`, 0.71%.

`COc1cccc2cc(/C(C)=N/NC(=O)c3ccco3)oc12`: the activation is 4.73%. Under `COc1cccc(N(CC(=O)NC2CCCC2)C(=O)Cn2nnc(-c3ccc(C)o3)n2)c1` stands 0.01%; under `c1csc(-c2nc(-c3ccncc3)no2)c1`, 10.9% (active).

Take `COc1ccc(N(CC(=O)NCc2ccc(F)cc2)C(=O)CCC(=O)Nc2nccs2)cc1`: the activation is 1.39%.

`Cc1ccccc1Nc1nc(N)nc(CSc2ccccc2)n1`: the activation is 16.4% (active). Then `Cc1nonc1C(=O)N/N=C/c1ccc(O)cc1`, with 10.9% (active).

Consider `COCC1CCCN(Cc2nc(-c3ccc4c(c3)OCO4)no2)C1` (stereo unspecified), for which the activation was 6.75%. Then `O=C(NC1=CC(=O)c2ccccc2C1=O)c1ccccc1`, with -6.53%. Under `O=C(OCC#CCSc1nnc(-c2ccco2)o1)c1ccc(F)cc1` stands -3.04%. Under `N#Cc1ccc(N2Cc3ccccc3/C2=N/C(=O)Nc2ccc(Cl)cc2)cc1` stands 2%; under `CCS(=O)(=O)n1nc(-c2ccccc2)nc1SCc1ccccc1`, 13.2% (active); under `CN(C)c1ccc(-c2nnc(-c3cccnc3)o2)cc1`, 10.8% (active).

For the molecule `CC(C)Oc1ccc(C(=O)NCC(=O)Nc2ccc3c(c2)CCC3)cc1`, the activation is 2.22%. Under `Cc1cc2nc(SCCN3CCOCC3)[nH]c2cc1C` stands 11.8% (active); under `COC(=O)C1=C(C)N(Cc2cccc(C(F)(F)F)c2)C(=NCc2cccc(C(F)(F)F)c2)NC1c1ccccc1C(F)(F)F` (stereo unspecified), 0.13%; under `CCC(=O)Nc1ccc2c(c1)C(=O)N(C)[C@@H]1CC[C@@H](CC(=O)NCCc3ccccc3)O[C@H]1CO2`, 0.93%. Under `O=S1(=O)c2c(cccc2N2CC[C@H](O)C2)O[C@@H]2CCN1C2` stands -2.37%; under `O=C1CN(C(=O)c2ccccc2F)C(c2ccc(F)cc2)c2cc(F)ccc2N1` (stereo unspecified), -3.72%. Then `Cc1ccc(NN=C2C(=O)OC(C)(C)OC2=O)c(C)c1`, with 11.5% (active). As for `CCC(C(=O)Nc1c(C)cccc1C)n1c(-c2cc(C)cs2)nc2ccccc21` (stereo unspecified), the activation was 2.55%. Then `CCCCCn1nnnc1-c1nc2cc3ccccc3cc2[nH]c1=O`, with 0.65%; and `COc1ccc2nc(SCc3ccccc3)nc(C)c2c1`, with 16.3% (active). Under `O=C(c1cccc(C(F)(F)F)c1)N1CC[C@H]2[C@H](CCCN2Cc2cc(F)cc(F)c2)C1` stands 1.35%. For the molecule `OCCN1CCN(c2ncnc3c2ncn3[C@H]2CN(Cc3ccco3)C[C@@H](CO)O2)CC1`, the activation was 0.95%. Then `Cc1ccc(-c2csc(N(Cc3ccco3)C(=O)c3cccs3)n2)cc1`, with 4.33%; and `COC(=O)c1cccc(Cn2ccc3ccc(-c4ccc5ccn(C(=O)c6ccccc6C)c5c4)cc32)c1`, with 0.42%; and `COc1ccc(S(=O)(=O)N(C)C)cc1NC(=O)CSc1ncccn1`, with 1.65%. `CN(Cc1ccccc1)C(=O)COC(=O)/C=C/c1ccc2c(c1)OCO2`: the activation was -1.56%. Then `O=C(NCCc1ccc(F)cc1)c1ccc2nccnc2c1`, with 15.2% (active); and `CCCCNC(=O)C[C@@H]1C(=O)N(CCc2ccc(Cl)cc2)C2=CCCC[C@]21C(=O)OCC`, with -1.77%. Then `CC(=O)Nc1ccc(S(=O)(=O)NCC(=O)OCC(=O)c2ccc[nH]2)cc1`, with -0.16%; and `CCn1c(C)nc2cc(C(=O)NNS(=O)(=O)c3ccc(C)cc3C)ccc21`, with -0.8%. Then `C[C@@H](CN1C2=NC[C@@H](Cc3ccccc3)N2C[C@H]1Cc1ccc(O)cc1)NC(=O)CCC1CCCCC1`, with 1.3%; and `COC(=O)CSc1nnc(-c2cccnc2)o1`, with 1.06%. Take `O=C(CSc1cccc[n+]1[O-])NCCCc1ccccc1`: the activation is 1.17%.

Take `CCCC(=O)NC(=S)Nc1ccc(CN2CCOCC2)cc1`: the activation was 0%. Then `Nc1[nH]c(/C=C2/CCCCC2n2[nH]c(=O)n(-c3ccccc3)c2=O)c(Cc2ccccc2)[n+]1Cc1ccccc1` (stereo unspecified), with 0.06%; and `CCCN(CCC)c1ccc(C(O)c2nnc(-c3ccccc3)o2)cc1` (stereo unspecified), with -0.77%. Under `Cc1c(C(=O)Nc2ccccc2)sc2nc3n(c(=O)c12)CCCCC3` stands 10.5% (active); under `COC(=O)[C@]12C[C@H](CC(=O)NCc3ccccc3)C(=O)N(CCC3=CCCCC3)C1=C[C@H](C(C)C)O[C@@H]2C1CC1`, 2%.

On to `COC(=O)c1ccc(/C=C/c2c(-c3ccc(OC)cc3)sc3ccccc23)cc1`, for which the activation was 0.64%. Under `Cc1cc(Br)ccc1NC(=S)NC1CCCC1` stands 1.25%. Regarding `Cc1csc(SCC(=O)Nc2sccc2C#N)n1`, the activation is 17.8% (active). Under `COc1ccc2nc(SCC(=O)Nc3c(C)cc(C)cc3C)[nH]c2c1` stands -0.27%; under `C/C(=N\OC(=O)c1ccccc1)c1c(C)nc2cc(C)ccn12`, 1.13%.

Take `CN1CCN(c2ccc(NC(=O)c3ccc4c(c3)OCCO4)cc2Cl)CC1`: the activation was 28.8% (active).

Take `CC(C)c1ccc(C(=O)NCCCc2ccccc2)cc1`: the activation was 9.47%. As to `COC(=O)[C@]12C[C@H](CC(=O)NCCC(C)C)C(=O)N(CCc3ccc(OC)c(OC)c3)C1=C[C@H](C(C)(C)C)O[C@@H]2C`, the activation is 0.69%. Then `Cc1ccc(C(=O)O/N=C(\N)c2ccccn2)cc1Cl`, with 4.09%.

Regarding `COC(=O)c1c(-c2ccc(OC)cc2)c2c(c3c4ccccc4n(S(=O)(=O)c4ccc(C)cc4)c13)C(=O)N(C)C2`, the activation was -0.11%. Under `CN(C)S(=O)(=O)c1cccc(C(=O)N/N=C\c2ccco2)c1` stands 3.58%. Then `Cc1ccc(-c2nnc(SCC(=O)Nc3ccc(Oc4ccccc4)cc3)n2Cc2ccco2)cc1`, with -0.14%; and `Cc1ccnc(Nc2nc3ccccc3s2)n1`, with 21.9% (active); and `CC(=O)c1cc(-c2ccc3ccccc3c2)c(=O)n2c1CCC2`, with 0.58%. Under `Cc1cc(C(=O)NN=C/C=C/c2ccco2)n[nH]1` stands -0.85%. `CN(CC(=O)Nc1ccc(Cl)cc1)C(=O)CNC(=O)c1ccc2ccccc2c1`: the activation was 12.3% (active). Consider `COC(=O)C(C(=O)OC)c1ccccc1NS(=O)(=O)c1cccc2ccccc12`, for which the activation is -2.1%.

For `CN(C)S(=O)(=O)c1ccc2oc(SCC(=O)Nc3ccccc3F)nc2c1`, the activation is 15.5% (active). Under `CC(=O)N1CC2(C)CN(C(C)=O)CC(C)(C1)C2=O` stands 1.11%; under `O=S1(=O)c2c(cccc2N2CCCCC2)O[C@H](COCc2ccccc2)CN1C1CC1`, -1.38%; under `CC(C)(C)C(c1nc2ccccc2[nH]1)n1c(Cc2csc3ccccc23)nc2ccccc21` (stereo unspecified), 6.72%.

On to `O=S(=O)(c1ccc2c(c1)OCCCO2)N1CCN(S(=O)(=O)c2c(F)cccc2F)CC1`, for which the activation is 3.46%. Under `CC(C)C(=O)Nc1ccc2c(c1)oc1ccccc12` stands 12.2% (active). Under `COC(=O)[C@]1(C#N)CC(=O)N(CC2CCCCC2)[C@@H]1c1ccccc1` stands 1.35%; under `Cc1ccccc1CN1CCCCC(NC(=O)c2cccc(C#N)c2)C1=O` (stereo unspecified), -2.73%.

As for `NC1=NN(c2cccc(C(=O)O)c2)C(=O)C1`, the activation is 0.87%. On to `Cc1ccc(NC(=O)Cc2cccc(F)c2)c(S(=O)(=O)N2CCOCC2)c1`, for which the activation was 1.41%.

On to `CCN(CC)S(=O)(=O)c1cc(C(=O)Nc2ccccn2)ccc1C`, for which the activation is 12.3% (active). Under `CN(C)c1ccc(NC(=O)NC2CCCCN(Cc3ccc(Cl)cc3)C2=O)cc1` (stereo unspecified) stands -1.5%; under `C/C(=N\Nc1ccc(S(N)(=O)=O)cc1[N+](=O)[O-])c1cccs1`, -0.57%. Then `CN1CCCc2nc(-c3ccccc3)ccc21`, with 7.25%; and `Cc1ccc2c(c1)N(CC(=O)N1CCC(C)CC1)C(=O)c1cccnc1O2`, with -1.52%. Under `COc1ccc(C(=O)Nc2ccc(F)cc2F)cc1` stands 10.5% (active).
